Consider seven compounds from PubChem BioAssay (Tox21).

A short description of assay [1]: Nuclear factor erythroid 2-related factor 2/antioxidant responsive element (Nrf2/ARE) small molecule agonists: qHTS cell viability counter screen in human keratinocytes (AID 1919968; active means well fitted curve in the direction sought with a large enough effect in the repeat runs; an effect the other way counts as inactive or inconclusive; further: nearly all actives have a fitted effect of over 55% in size; further: potency means the concentration at half of the fitted maximal effect). The method, boiled down:
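KeratinoSens cells (HaCaT keratinocytes stably carrying an ARE-luciferase reporter) were seeded at 1,500 cells/well and rested 5 h at 37 C/5% CO2. They were then exposed to compounds in DMSO for 23 h. Viability was read by CellTiter-Fluor fluorescence after 1 h.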

Assay [2] in a line: Nuclear factor erythroid 2-related factor 2/antioxidant responsive element (Nrf2/ARE) small molecule agonists: luciferase reporter gene qHTS assay in human keratinocytes (AID 1919969; further: nearly all actives have a fitted effect of over 35% in size; further: potency means the concentration at half of the fitted maximal effect). (In a reporter assay the amount or activity of a reporter protein is the signal.)
The target of assay [3] is Gonadotropin-releasing hormone receptor (Homo sapiens) (UniProt P30968). In words: Human gonadotropin-releasing hormone receptor (GnRHR) small molecule agonists, calcium flux assay in GnRHR-HEK293 cells (AID 1920063). Further: nearly all actives have a fitted effect of over 35% in size. The essentials:
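HEK293 cells stably expressing human GnRHR were plated 18 h at 37 °C, loaded with calcium dye 1 h at 37 °C, then given compound in agonist mode; fluorescence (Ex/Em 480/540) read kinetically for 3 min at 1 s intervals.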
(In general: A change in cytosolic calcium serves as a functional read-out for many receptors and channels.)

The target in assay [4] is KiSS-1 receptor (Homo sapiens) (UniProt Q969F8). Description: Human kisspeptin (KISS1R) small molecule agonists, calcium flux assay in KISS1R-HEK293 cells (AID 1920064; active means well fitted curve in the direction sought with a large enough effect in the repeat runs; an effect the other way counts as inactive or inconclusive). The method, boiled down: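 HEK293 cells stably expressing human KISS1R were plated 18 h at 37 °C, loaded with calcium dye for 1 h at 37 °C, then given compound by pin tool. Fluorescence (Ex/Em 480/540) was read kinetically for 3 min.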
KiSS-1 receptor (Homo sapiens), sequence (Q969F8 whole entry, looked up): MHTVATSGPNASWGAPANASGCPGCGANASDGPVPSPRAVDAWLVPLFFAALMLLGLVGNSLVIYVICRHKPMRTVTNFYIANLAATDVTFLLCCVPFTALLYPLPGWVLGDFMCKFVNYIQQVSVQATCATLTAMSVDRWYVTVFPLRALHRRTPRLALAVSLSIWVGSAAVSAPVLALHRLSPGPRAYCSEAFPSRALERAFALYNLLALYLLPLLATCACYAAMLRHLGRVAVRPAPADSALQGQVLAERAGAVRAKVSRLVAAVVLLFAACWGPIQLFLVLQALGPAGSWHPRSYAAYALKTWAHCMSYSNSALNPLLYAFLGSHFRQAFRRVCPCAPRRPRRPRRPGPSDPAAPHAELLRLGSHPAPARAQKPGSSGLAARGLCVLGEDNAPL

A short description of assay [5]: G protein-coupled receptor (GPCR) small molecule agonists, calcium flux assay: HEK293 wild type cell line counter screen (AID 1920065). The essentials: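 Cells were plated and cultured 18 h at 37 C/5% CO2, then loaded with calcium dye for 1 h at 37 C. Compounds in DMSO were pin-transferred in agonist mode, and fluorescence (Ex/Em 480/540) was read kinetically for 3 min at 1 s intervals.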

Assay [6] is described as follows: p53 small molecule agonists, cell-based qHTS assay with human liver microsomes (AID 1963577). The essentials: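 Compounds act here after metabolic activation: human liver microsomes and NADPH, both at 0.5 mg/mL final, were co-added to p53RE-bla cells. Incubation ran 16 h at 37 C, followed by LiveBLAzer detection.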
In general terms: In qHTS, concentration-response curves come from the screen itself.

Assay [7] is described as follows: p53 small molecule agonists, cell-based qHTS assay with rat liver microsomes (AID 1963578). The essentials:
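Read-out is beta-lactamase reporter fluorescence (LiveBLAzer, 2 h, room temperature, dark) in p53RE-bla cells treated 16 h at 37 C with compound, rat liver microsomes and NADPH, both 0.5 mg/mL final.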

Assay [8] is described as follows: p53 small molecule agonists, cell-based qHTS assay with human liver microsomes: qHTS cell viability counter screen (AID 1963579). Further: nearly all actives have a fitted effect of over 45% in size. The essentials:
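Cells carrying the p53 response-element beta-lactamase reporter are treated for 16 h at 37 C with test compounds in the presence of human liver microsomes and NADPH (both 0.5 mg/mL final); ATP-based CellTiter-Glo luminescence then reports viability.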

Assay [9] in a line: p53 small molecule agonists, cell-based qHTS assay with rat liver microsomes: qHTS cell viability counter screen (AID 1963580). Further: nearly all actives have a fitted effect of over 45% in size. The method, boiled down:
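p53RE-bla HCT-116 cells were exposed 16 h at 37 C to compounds with rat liver microsomes (0.5 mg/mL) and NADPH (0.5 mg/mL). Viability was measured in the same wells as ATP content by CellTiter-Glo luminescence.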

The nature of assay [10]: p53 small molecule agonists, cell-based qHTS assay: qHTS cell viability counter screen (AID 1963581). Further: nearly all actives have a fitted effect of over 45% in size. The essentials: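 p53RE-bla HCT-116 cells were exposed to compounds for 16 h at 37 C; after the beta-lactamase FRET read in the same wells, CellTiter-Glo was added and luminescence (intracellular ATP) read after 30 min at room temperature.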
The nature of assay [11]: p53 small molecule agonists, cell-based qHTS assay (AID 1963582; active means well fitted activation curve with a large enough effect in the signal ratio in the repeat runs, not every such curve was filed as active; the % refers to the signal ratio). The method, boiled down:
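p53RE-bla beta-lactamase reporter cells rested 5 h at 37 C/5% CO2, then received compounds in DMSO by pin transfer and were incubated 16 h at 37 C. LiveBLAzer B/G FRET substrate was loaded for 2 h at room temperature before fluorescence reading.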

Assay [12] in a line: cAMP Responsive Elements (CRE) small molecule agonists, cell-based qHTS assay (AID 1963590). The essentials:
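CRE-bla HEK 293T cells in DMEM with 10% dialyzed FBS, NEAA, pyruvate and 25 mM HEPES were plated 18 h at 37 C/5% CO2, then exposed to compounds in DMSO for 3 h before LiveBLAzer B/G FRET substrate addition.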

The nature of assay [13]: cAMP Responsive Elements (CRE) small molecule antagonists, cell-based qHTS assay (AID 1963591; active means well fitted inhibition curve with a large enough effect in the signal ratio in the repeat runs, not every such curve was filed as active; the % refers to the signal ratio). The method, boiled down: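 CRE-bla HEK293T cells were plated 18 h at 37 °C/5% CO2, pinned with compound in DMSO, then stimulated with NKH477 at 0.25 uM final for 3 h. LiveBLAzer B/G FRET substrate was added and plates incubated 2 h at room temperature.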
Assay [14] has as its target Beta-2 adrenergic receptor (Homo sapiens) (UniProt P07550). In words: Adrenergic beta2 receptor (ADRB2) small molecule antagonists, cell-based qHTS assay (AID 1963592). Further: series mostly up to about 92 µM; nearly all actives have a fitted effect of over 50% in size. The essentials: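 Cells (CHO, stable ADRB2 overexpression) incubated 18-20hr at 37C; compounds added from DMSO; agonist mix (1nM isoproterenol, 100uM IBMX, 25uM Ro-20-1724) added; 0.5hr RT; d2-cAMP and anti-cAMP-cryptate added; 1hr RT; 665/615 nm read.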

Assay [15] has the same target. In words: Adrenergic beta2 receptor (ADRB2) small molecule agonists, cell-based qHTS assay (AID 1963593).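 Further: CHO cells stably overexpressing human ADRB2.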 The method, boiled down:
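CHO cells stably over-expressing ADRB2 were plated overnight at 37C, then dosed with compounds plus a stimulation mix containing 100uM IBMX and 25uM Ro-20-1724 for 0.5hr at room temperature. cAMP was measured by HTRF competition, 1hr.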

Assay [16] deals with D(2) dopamine receptor (Homo sapiens) (UniProt P14416). Description: Dopamine D2 receptor (DRD2) small molecule agonists, cell-based qHTS assay (AID 1963594). Further: nearly all actives have a fitted effect of over 35% in size. The method, boiled down: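 HEK293 cells stably expressing human DRD2, pre-treated with PDE inhibitor Ro20-1724 (0.1 mM final) and compound 10 min at room temperature, then stimulated with NKH477 (200nM […]) for 30 min. cAMP read by HTRF (665/620 nm).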
D(2) dopamine receptor (Homo sapiens), sequence (P14416 whole entry, looked up): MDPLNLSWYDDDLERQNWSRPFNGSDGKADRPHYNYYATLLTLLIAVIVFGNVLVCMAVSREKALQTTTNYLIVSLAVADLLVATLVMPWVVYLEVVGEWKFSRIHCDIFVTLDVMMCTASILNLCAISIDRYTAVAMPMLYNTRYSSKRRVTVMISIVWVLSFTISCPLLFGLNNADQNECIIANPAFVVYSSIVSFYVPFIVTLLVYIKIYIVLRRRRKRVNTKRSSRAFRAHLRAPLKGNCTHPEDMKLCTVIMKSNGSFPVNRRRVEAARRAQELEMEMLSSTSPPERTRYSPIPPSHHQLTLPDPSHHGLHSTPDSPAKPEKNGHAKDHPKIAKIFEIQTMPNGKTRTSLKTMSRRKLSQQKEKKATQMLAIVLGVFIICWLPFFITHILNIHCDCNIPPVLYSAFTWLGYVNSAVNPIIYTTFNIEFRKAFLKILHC

The target is the same in assay [17]. In words: Dopamine D2 receptor (DRD2) small molecule antagonists, cell-based qHTS assay (AID 1963595; active means well fitted inhibition curve with a large enough effect in the signal ratio in the repeat runs, with a control signal flat; the % refers to the signal ratio). The method, boiled down:
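HTRF cAMP read-out at 665 and 620 nm emission (340 nm excitation). Antagonist mode: compounds were tested against 12 nM quinpirole in DRD2-HEK293 cells, with 200 nM NKH477 raising cAMP and 0.1 mM Ro20-1724 blocking its breakdown.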

Assay [18] concerns the target 5-hydroxytryptamine receptor 2A (Homo sapiens) (UniProt P28223). In words: 5-hydroxytryptamine receptor 2A (HTR2A) small molecule antagonists, cell-based qHTS assay (AID 1963586). Further: nearly all actives have a fitted effect of over 45% in size. The method, boiled down:
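Antagonist-mode intracellular calcium assay: DOI (4 nM) added after 5 min compound pre-incubation at room temperature to dye-loaded HTR2A-CHO cells. Fluorescence followed for 3 min, sampled every second.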

For assay [19] the target is unchanged. Description: 5-hydroxytryptamine receptor 2A (HTR2A) small molecule agonists, cell-based qHTS assay (AID 1963587). Further: nearly all actives have a fitted effect of over 30% in size. The method, boiled down: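 CHO cells stably expressing human HTR2A, plated 18 h, loaded with calcium dye 1 h at 37 C. Agonist mode: compounds added and intracellular calcium fluorescence recorded kinetically for 2 min at 1 sec intervals.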
Assay [20] addresses Muscarinic acetylcholine receptor M1 (Homo sapiens) (UniProt P11229). In words: Cholinergic receptor muscarinic 1 (CHRM1) small molecule antagonists, cell-based qHTS assay (AID 1963588). Further: nearly all actives have a fitted effect of over 40% in size. The method, boiled down:
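CHRM1-CHO calcium-flux assay, antagonist mode. Cells were seeded 18 h, dye-loaded 1 h at 37 C and given compound for 5 min at RT, then acetylcholine was added at 50nM. FDSS fluorescence was read 3 min; 15 concentrations, three runs.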

“And” between values parts separate entries of the source, which are not always exact repeats. Identical values can stand only once. Inconclusive results are not listed. Some compounds were tested as several samples or in several runs, with calls that do not always agree. The source made the active and inactive calls. Unless noted, the call rests on the fitted dose curve.
On the % scale 0 is the no-effect control and ±100 the full control effect.

5-hydroxytryptamine receptor 2A (Homo sapiens), sequence (P28223 whole entry, looked up): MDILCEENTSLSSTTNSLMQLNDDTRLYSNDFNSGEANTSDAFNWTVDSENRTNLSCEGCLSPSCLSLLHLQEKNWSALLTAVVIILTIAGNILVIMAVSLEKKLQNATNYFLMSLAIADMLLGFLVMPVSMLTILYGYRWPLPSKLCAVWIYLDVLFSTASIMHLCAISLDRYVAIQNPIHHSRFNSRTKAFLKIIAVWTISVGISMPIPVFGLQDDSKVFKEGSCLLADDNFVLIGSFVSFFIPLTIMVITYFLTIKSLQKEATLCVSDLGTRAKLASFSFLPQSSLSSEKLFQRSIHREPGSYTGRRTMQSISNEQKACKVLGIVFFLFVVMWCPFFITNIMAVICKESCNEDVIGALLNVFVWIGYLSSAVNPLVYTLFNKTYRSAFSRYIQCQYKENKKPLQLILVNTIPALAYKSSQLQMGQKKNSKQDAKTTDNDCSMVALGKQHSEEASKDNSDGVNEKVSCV
Gonadotropin-releasing hormone receptor (Homo sapiens), sequence (P30968 whole entry, looked up): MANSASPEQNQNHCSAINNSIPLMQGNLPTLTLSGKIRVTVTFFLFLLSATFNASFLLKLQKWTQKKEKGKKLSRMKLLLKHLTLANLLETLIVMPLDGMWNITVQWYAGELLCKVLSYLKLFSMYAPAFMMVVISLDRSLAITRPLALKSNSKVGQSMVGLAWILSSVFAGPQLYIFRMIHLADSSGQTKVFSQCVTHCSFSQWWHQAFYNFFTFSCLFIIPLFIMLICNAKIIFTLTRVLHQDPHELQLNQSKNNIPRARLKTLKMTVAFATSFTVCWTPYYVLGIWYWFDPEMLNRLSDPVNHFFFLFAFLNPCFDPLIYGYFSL
Muscarinic acetylcholine receptor M1 (Homo sapiens), sequence (P11229 whole entry, looked up): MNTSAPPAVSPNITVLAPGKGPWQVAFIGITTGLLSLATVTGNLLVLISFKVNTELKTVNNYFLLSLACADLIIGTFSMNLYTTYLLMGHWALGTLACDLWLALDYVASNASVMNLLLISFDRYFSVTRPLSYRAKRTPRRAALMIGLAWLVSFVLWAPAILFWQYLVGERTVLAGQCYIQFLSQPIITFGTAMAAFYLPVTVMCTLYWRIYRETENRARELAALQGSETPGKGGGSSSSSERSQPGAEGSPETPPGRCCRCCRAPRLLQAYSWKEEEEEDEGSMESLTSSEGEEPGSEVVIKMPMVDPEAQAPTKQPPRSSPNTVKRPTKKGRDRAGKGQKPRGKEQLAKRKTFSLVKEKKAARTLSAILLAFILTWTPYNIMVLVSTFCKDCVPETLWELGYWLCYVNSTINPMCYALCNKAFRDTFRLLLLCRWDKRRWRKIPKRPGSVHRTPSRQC
Beta-2 adrenergic receptor (Homo sapiens), sequence (P07550 whole entry, looked up): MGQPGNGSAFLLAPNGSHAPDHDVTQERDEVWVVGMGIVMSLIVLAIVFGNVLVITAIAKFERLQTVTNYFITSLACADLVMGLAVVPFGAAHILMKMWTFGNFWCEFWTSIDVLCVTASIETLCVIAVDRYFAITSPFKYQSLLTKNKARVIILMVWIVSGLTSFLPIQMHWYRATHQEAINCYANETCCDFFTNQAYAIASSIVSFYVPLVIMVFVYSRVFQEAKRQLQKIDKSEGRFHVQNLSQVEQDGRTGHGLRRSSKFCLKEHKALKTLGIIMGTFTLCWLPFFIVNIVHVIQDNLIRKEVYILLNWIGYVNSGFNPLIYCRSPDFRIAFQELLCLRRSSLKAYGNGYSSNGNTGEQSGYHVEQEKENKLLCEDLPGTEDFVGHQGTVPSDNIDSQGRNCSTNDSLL

In the case of `CN(C)c1nc(N(C)C)nc(N(C)C)n1`, the Potency entry in assay [1], in assay [3], in [4], in assay [5], in assay [6] and in assay [7] was “inactive” throughout. The Potency entry in assay [8], in assay [9], in assay [10], in assay [11], in assay [12] and in assay [13] was “inactive” each time. In addition, the Potency result in assay [14], in [16] and in [17] was “inactive” in each case. Besides, in [2], the Potency was 3.94 µM (active) and inactive. In assay [15], the activation is 17.3% [at 8.39 µM] (inactive).
As to `CCCCCCC=O`, the Potency result in assay [1], in assay [2], in assay [3], in assay [4], in [5] and in assay [6] was “inactive” throughout. Also, the Potency result in [7], in [8], in [9], in [10], in assay [18] and in assay [19] was “inactive” throughout. In addition, the Potency entry in assay [20], in [12], in assay [13], in assay [14], in assay [16] and in assay [17] was “inactive” in each case.
`CC(C)Cc1ccc(C(C)C(=O)O)cc1` (stereo not drawn): the Potency result in assay [1], in [2], in assay [3], in assay [4], in [5] and in [6] was “inactive” throughout. Besides, the Potency result in [7], in assay [8], in [9], in assay [10], in assay [11] and in [13] was “inactive” each time. Moreover, the Potency entry in assay [14], in assay [15], in assay [16] and in [17] was “inactive” throughout.
Take `CC(=O)Nc1ccc(C(=O)CCl)cc1`: the Potency result was “inactive and 27.3 µM (active)” in assay [1]; 54.8 µM (active) and 9.69 µM (active) in [2]. The Potency result in assay [3], in assay [4], in assay [5], in [6], in [7] and in assay [8] was “inactive” in each case. Also, the Potency result in [9], in assay [10], in assay [18], in assay [19], in assay [20] and in assay [13] was “inactive” throughout. Besides, the Potency entry in assay [14], in [16] and in assay [17] was “inactive” throughout.
For `Cc1cc(C)c(O)c(C)c1`, the Potency result in [1], in assay [2], in assay [3], in assay [4], in assay [5] and in assay [6] was “inactive” each time. The Potency entry in [7], in assay [8], in assay [9], in assay [10], in assay [18] and in assay [19] was “inactive” each time. The Potency result in assay [20], in [12], in assay [13], in [14], in assay [15] and in assay [16] was “inactive” in each case. Also, the Potency entry in assay [17] was “inactive”.
As for `O=C(c1cc(O)c(O)c(O)c1)c1ccc(O)c(O)c1O`, the Potency result in assay [1], in [2], in assay [3], in [4], in assay [5] and in assay [6] was “inactive” each time. Besides, the Potency entry in assay [7], in [8], in assay [9], in [10], in assay [18] and in assay [19] was “inactive” each time. Also, the Potency entry in assay [20], in [12], in [13], in assay [16] and in [17] was “inactive” each time.
For the compound `NC(N)=NC(N)=NCCc1ccccc1`, the Potency result in assay [1], in assay [2], in assay [3], in [4], in [5] and in assay [6] was “inactive” each time. The Potency result in assay [7], in [8], in assay [9], in [10], in assay [18] and in assay [19] was “inactive” in each case. Also, the Potency result in assay [20], in assay [12], in [13], in assay [14], in assay [15] and in assay [16] was “inactive” in each case. Further, the Potency entry in assay [17] was “inactive”.
